The results in this text go back to PubChem BioAssay (NCATS).

Inconclusive results are not listed. Where a call stands in place of a potency, no number is given. Calls of active or inactive are those of the source. Calls follow the shape of the dose curve; as a rule, active = well fitted cell-killing curve with a large enough effect; inconclusive = small, poorly fitted or top-dose-only effect, or effect the other way; inactive = flat fitted curve, though single readings scatter.
Potency is read from the fitted curve at half-maximal effect.

The test system of the first assay is PA-1. Put plainly: Primary qHTS to identify gynecologic anti-cancer compounds using libraries of approved drugs and bioactive compounds (AID 1345084). Also: nearly all actives have a fitted effect of over 55% in size. The following applies: Gynecologic cancer cell panel viability, ATPlite luminescence, 48 h; series mostly up to 57.5 µM. The method, boiled down: (§1)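 Five-concentration response, 48 h; readout is ATP-driven luciferase luminescence.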
For orientation: qHTS replaces the single test concentration by a dilution series.
As for `CC[C@H](CC#N)OC(=O)N[C@@H](C)c1cccc(NC(=O)Nc2ccc(-c3cnco3)c(OC)c2)c1`, the Potency was 0.355 µM (active).
Take `O=C(CCCN1CCN(c2ccc(F)cc2)CC1)NC1c2ccccc2CSc2ccccc21` (centres undefined): the Potency entry was “inactive”.
Regarding `CN1c2ccccc2C(=O)N2CCc3c([nH]c4ccccc34)C21` (centres undefined), the Potency was 7.08 µM (active).
The same measure, in the same setting: for `CCn1c(-c2nonc2N)nc2cncc(CNC3CCNCC3)c21` the value was “inactive”; for `CNc1nc(Nc2ccc(C(=O)N3CCOCC3)cc2OC)ncc1Cl`, “inactive”; for `O=C(Nc1cccc2c(=O)cc(-c3nn[nH]n3)oc12)c1ccc(OCCCCc2ccccc2)cc1`, “inactive”.
Still for that read-out and setting: next, `CCNC(=O)c1noc(-c2cc(C(C)C)c(O)cc2O)c1-c1ccc(CN2CCOCC2)cc1`: 0.251 µM (active); `Nc1[nH]nc2nnc(-c3c(-c4ccccc4)nn4ccccc34)cc12`: “inactive”.
The same measure, in the same setting: next, `Nc1ncnc2c1c(-c1cccc(OCc3ccccc3)c1)cn2C1CC(CN2CCC2)C1` (centres undefined): 14.1 µM (active).
Take `C[C@@]1(C(=O)Nc2ccc(F)nc2)CCCN1c1nc(Nc2cc(C3CC3)[nH]n2)c2cccn2n1`: the Potency is 5.01 µM (active).
The same measure, in the same setting: for `CC1(COc2ccc3c(c2)ncn3-c2ccc3cccc(N4CCC(N)CC4)c3n2)COC1` the value was 8.91 µM (active); for `N#CC1(c2cccc(C(=O)Nc3cc(Oc4ccc5nc(NC(=O)C6CC6)sc5n4)ccc3F)c2Cl)CC1`, 10 µM (active).
The same measure, in the same setting: for `CN1CCC(COc2cnc(-c3cccc(Cn4nc(-c5cccc(C#N)c5)ccc4=O)c3)nc2)CC1` the value was “inactive”.
The same measure, in the same setting: next, `COc1ccnc(CS(=O)c2nc3ccc(OC(F)F)cc3[nH]2)c1OC` (centres undefined): “inactive”; `COc1ccc(-c2cc3nccn3c(Nc3ncccc3C(N)=O)n2)cc1OC`: 3.55 µM (active); `CC(C)CNc1ccnc(NCc2csc(-c3ccccc3)n2)n1`: 12.6 µM (active).
With `CNC(=O)c1cc(Oc2ccc(NC(=O)Nc3ccc(Cl)c(C(F)(F)F)c3)c(F)c2)ccn1`, the Potency result is “inactive”.
The same measure, in the same setting: next, `CCC(=O)N1CCN(c2ccc(-n3c(=O)ccc4cnc5ccc(-c6cnc7ccccc7c6)cc5c43)cc2C(F)(F)F)CC1`: 0.126 µM (active).
As to `O=C1NC(=O)C(c2cnc3ccccn23)=C1c1cn2c3c(cccc13)CN(C(=O)N1CCOCC1)CC2`, the Potency entry is “inactive”.

In another assay the test system is SKOV3. The description is as above. The note with it: Gynecologic cancer cell panel viability, ATPlite luminescence, 48 h; series mostly up to 57.5 µM. A digest of the protocol: as §1
For orientation: Cellular ATP, detected with luciferase, serves as a proxy for viable cell number.
`CC[C@H](CC#N)OC(=O)N[C@@H](C)c1cccc(NC(=O)Nc2ccc(-c3cnco3)c(OC)c2)c1`: the Potency is 6.31 µM (active).
On the same count and under the same terms, next, `O=C(CCCN1CCN(c2ccc(F)cc2)CC1)NC1c2ccccc2CSc2ccccc21` (centres undefined): “inactive”; `Cc1cc(-c2ncc(CC(=O)Nc3ccc(-c4cnccn4)cn3)cc2C)ccn1`: 39.8 µM (active).
Regarding `Clc1ccc(C2(c3ccc(-c4cn[nH]c4)cc3)CCNCC2)cc1`, the Potency is 31.6 µM (active).
The same measure, in the same setting: for `CNc1nc(Nc2ccc(C(=O)N3CCOCC3)cc2OC)ncc1Cl` the value was “inactive”; for `O=C(Nc1cccc2c(=O)cc(-c3nn[nH]n3)oc12)c1ccc(OCCCCc2ccccc2)cc1`, “inactive”; for `O=C(Nc1ccc(OC(F)(F)F)cc1)c1sccc1NCc1ccnc2ccccc12`, “inactive”.
The same measure, in the same setting: for `COc1nccc(-c2c(-c3ccc(F)cc3)ncn2C2CCNCC2)n1` the value was “inactive”; for `Nc1[nH]nc2nnc(-c3c(-c4ccccc4)nn4ccccc34)cc12`, “inactive”.
Same read-out and setting: next, `CN(C)CCCNC(=O)c1ccc(-c2cc(O)c3ncccc3c2)cc1`: “inactive”; `CCN(CCO)CCCOc1ccc2c(Nc3cc(CC(=O)Nc4cccc(F)c4)[nH]n3)ncnc2c1`: “inactive”; `N#CC1(c2cccc(C(=O)Nc3cc(Oc4ccc5nc(NC(=O)C6CC6)sc5n4)ccc3F)c2Cl)CC1`: 20 µM (active).
`CN1CCC(COc2cnc(-c3cccc(Cn4nc(-c5cccc(C#N)c5)ccc4=O)c3)nc2)CC1`: the Potency entry was “inactive”.
Still for that read-out and setting: for `COc1ccnc(CS(=O)c2nc3ccc(OC(F)F)cc3[nH]2)c1OC` (centres undefined) the value was “inactive”; for `CC(C)CNc1ccnc(NCc2csc(-c3ccccc3)n2)n1`, 11.2 µM (active).
Same read-out and setting: for `CNC(=O)c1cc(Oc2ccc(NC(=O)Nc3ccc(Cl)c(C(F)(F)F)c3)c(F)c2)ccn1` the value was “inactive”; for `O=C1NC(=O)C(c2cnc3ccccn23)=C1c1cn2c3c(cccc13)CN(C(=O)N1CCOCC1)CC2`, 1.41 µM (active); for `Cc1ccccc1C(=O)c1ccc(Nc2ccc(Br)cc2N)cc1Cl`, “inactive”.

The next assay concerns Tov-21-G. The assay is described as above. The note with it: Gynecologic cancer cell panel viability, ATPlite luminescence, 48 h; series mostly up to 57.5 µM. The method, boiled down:
as §1
With `CC[C@H](CC#N)OC(=O)N[C@@H](C)c1cccc(NC(=O)Nc2ccc(-c3cnco3)c(OC)c2)c1`, the Potency was 1.26 µM (active).
The same measure, in the same setting: next, `O=C(CCCN1CCN(c2ccc(F)cc2)CC1)NC1c2ccccc2CSc2ccccc21` (centres undefined): “inactive”.
On the same count and under the same terms, next, `C[C@@H]1CCO[C@H]2Cn3cc(C(=O)NCc4ccc(F)cc4F)c(=O)c(O)c3C(=O)N12`: 25.1 µM (active); `Cc1cc(-c2ncc(CC(=O)Nc3ccc(-c4cnccn4)cn3)cc2C)ccn1`: “inactive”; `Clc1ccc(C2(c3ccc(-c4cn[nH]c4)cc3)CCNCC2)cc1`: 12.6 µM (active).
The same measure, in the same setting: for `CN1c2ccccc2C(=O)N2CCc3c([nH]c4ccccc34)C21` (centres undefined) the value was 8.91 µM (active); for `CNc1nc(Nc2ccc(C(=O)N3CCOCC3)cc2OC)ncc1Cl`, “inactive”.
Consider `O=C(Nc1cccc2c(=O)cc(-c3nn[nH]n3)oc12)c1ccc(OCCCCc2ccccc2)cc1`, for which the Potency result is “inactive”.
The same measure, in the same setting: for `O=C(Nc1ccc(OC(F)(F)F)cc1)c1sccc1NCc1ccnc2ccccc12` the value was “inactive”; for `C=CC(=O)Nc1cccc(Sc2nc(Nc3ccc(N4CCN(C)CC4)cc3)ncc2Cl)c1`, 12.6 µM (active).
On the same count and under the same terms, for `Nc1[nH]nc2nnc(-c3c(-c4ccccc4)nn4ccccc34)cc12` the value was “inactive”; for `Nc1ncnc2c1c(-c1cccc(OCc3ccccc3)c1)cn2C1CC(CN2CCC2)C1` (centres undefined), 35.5 µM (active); for `C[C@@H](N)c1ccc(C(=O)Nc2ccnc3[nH]ccc23)cc1`, 31.6 µM (active).
Still for that read-out and setting: next, `CCN(CCO)CCCOc1ccc2c(Nc3cc(CC(=O)Nc4cccc(F)c4)[nH]n3)ncnc2c1`: “inactive”.
Turning to `C[C@@]1(C(=O)Nc2ccc(F)nc2)CCCN1c1nc(Nc2cc(C3CC3)[nH]n2)c2cccn2n1`, the Potency is 12.6 µM (active).
For `N#CC1(c2cccc(C(=O)Nc3cc(Oc4ccc5nc(NC(=O)C6CC6)sc5n4)ccc3F)c2Cl)CC1`, the Potency was 3.98 µM (active).
Still for that read-out and setting: next, `CN1CCC(COc2cnc(-c3cccc(Cn4nc(-c5cccc(C#N)c5)ccc4=O)c3)nc2)CC1`: “inactive”; `Nc1ccc(-c2ccc3ncc4ccc(=O)n(-c5cccc(C(F)(F)F)c5)c4c3c2)cn1`: 17.8 µM (active); `COc1ccnc(CS(=O)c2nc3ccc(OC(F)F)cc3[nH]2)c1OC` (centres undefined): “inactive”.
The same measure, in the same setting: next, `CNC(=O)c1cc(Oc2ccc(NC(=O)Nc3ccc(Cl)c(C(F)(F)F)c3)c(F)c2)ccn1`: “inactive”; `CCC(=O)N1CCN(c2ccc(-n3c(=O)ccc4cnc5ccc(-c6cnc7ccccc7c6)cc5c43)cc2C(F)(F)F)CC1`: 0.0794 µM (active); `Cc1ccccc1C(=O)c1ccc(Nc2ccc(Br)cc2N)cc1Cl`: “inactive”.
